PubChem BioAssay AID651804 (National Center for Advancing Translational Sciences (NCATS), 2012)
Hit rate of the full screen: of about 1,200 compounds, about 20 (2%) were called active. Entries that show only a call come without a potency. Another 23% or so got no clear call; they are omitted. The sample holds actives, similar compounds and a random draw of the others, so the mix is not that of the screen. The call rests on the fitted dose curve; in most records, active means well fitted inhibition curve with a large enough effect; inconclusive means small, poorly fitted or top-dose-only effect; inactive means no such curve, though single readings can be large or run the other way.

target: Transcriptional regulator ERG (Homo sapiens) (UniProt P11308); experiment: qHTS for Small Molecule Inhibitors of the ERG Ets/DNA interaction: HTRF assay against cherry picks; conditions: His-ERG Ets domain with biotin-DNA; series mostly up to 154 µM
Sequence (P11308 whole entry, looked up, the tested form may be a part): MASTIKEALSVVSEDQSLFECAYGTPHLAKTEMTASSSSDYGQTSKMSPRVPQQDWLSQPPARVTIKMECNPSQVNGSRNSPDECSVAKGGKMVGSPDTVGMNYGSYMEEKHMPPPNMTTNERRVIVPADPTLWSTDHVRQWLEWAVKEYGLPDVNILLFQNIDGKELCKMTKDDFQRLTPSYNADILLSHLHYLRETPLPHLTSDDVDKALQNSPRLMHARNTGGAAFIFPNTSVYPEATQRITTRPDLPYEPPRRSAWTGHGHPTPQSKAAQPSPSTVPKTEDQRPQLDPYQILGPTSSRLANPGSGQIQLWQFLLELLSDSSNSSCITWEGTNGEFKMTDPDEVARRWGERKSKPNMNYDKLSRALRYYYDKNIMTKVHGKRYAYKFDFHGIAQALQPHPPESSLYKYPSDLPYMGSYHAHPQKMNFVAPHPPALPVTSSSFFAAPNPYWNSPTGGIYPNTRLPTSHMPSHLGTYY
Excerpt: The Ets family of proteins is a family of ~30 conserved transcription factors defined by the presence of an ~85 amino acid domain referred to as the Ets domain, which mediates sequence-specific DNA binding to a core DNA element GGAA/T.The Ets family member ERG has been linked to several neoplasms. […] More extensive studies of the effects of over-expression of ERG in prostate cells have recently been carried out and have shown that over-expression of ERG results in increased invasion. […] We will carry out a high throughout screen to identify inhibitors of the interaction between ERG and DNA using a fluorescence polarization (FP) assay with a His-tagged ERG Ets domain and fluorescently-labeled DNA probes to develop small molecule inhibitors of this interaction as probes to test this hypothesis and lay the groundwork for the development of targeted therapies against ERG. This is the counterscreen against the cherry picks. NIH Molecular Libraries Probe Production Network [MLPCN] NIH Chemical Genomics Center [NCGC] Grant: NS066464 PI Name: John Bushweller, University of Virgina
2 ul of protein solution (200 nM ERG domain in 300mM KCl, 50mM Tris-HCl, 1mM EDTA, 1mM DTT, pH 7.5); 20 nl Control plate and compound library plate; 2 ul of 200 nM biotin-DNA; incubate for 10 min at RT; 1 ul of anti-His antibody conjugated to the long-life fluorescent cryptate donner […] (5ng/ul) and streptavidin conjugated to the acceptor compound […] (0.2 ng/ul) mix; incubate 10 min and measure FRET (Excitation = 320 nm, Emission = 615, 665 nm).
Potency means the concentration at half of the fitted maximal effect.

SMILES	Potency
COC(OC)c1nc(SCC(=O)Nc2cccc(Cl)c2)ncc1C(=O)O	inactive
NC(=O)c1ccccc1NCC(=O)c1ccc(F)cc1	inactive
CCc1cc(C(=O)NNC(=S)Nc2cccc(C)c2)cs1	inactive
CN(CCO)C1=NS(=O)(=O)c2cc([N+](=O)[O-])ccc21	28.2 µM (active)
CC(=O)Nc1ccc2c(c1)NC(=O)CC2	inactive
Cc1cc(C)c(S(=O)(=O)N2CCN(C(=O)N3CCOCC3)CC2)c(C)c1	inactive
COC(=O)C(CCSC)NC(=O)c1cc2c(n(-c3ccccc3)c1=O)CC(C)(C)CC2=O (stereo not drawn)	inactive
Cn1ccc(C(=O)OCC(=O)Nc2ccccc2)n1	inactive
COC(=O)c1ccccc1SC(CC(=O)c1ccccc1)c1ccc(F)cc1 (stereo not drawn)	inactive
O=C(Cc1csc(-c2ccccc2)n1)NCc1ccc(F)cc1	inactive
COc1ccc([N+](=O)[O-])c(OC)c1C(=O)NC(=O)Nc1c(F)c(F)c(F)c(F)c1F	inactive
CCCN1C[C@H](CSC)C[C@@H]2c3cccc4[nH]cc(c34)C[C@H]21	14.1 µM (active)
COc1ccc(C(=O)N[C@H](C(=O)N2CCN(c3ccccc3F)CC2)C(C)C)cc1	inactive
CC(=O)OCC(=O)C1=CCC2C3CCC4=CC(=O)C=CC4(C)C3(F)C(OC(C)=O)CC12C (stereo not drawn)	inactive
O=C(Nc1ccccc1Br)c1ccccc1-c1ccccc1	inactive
N#Cc1c(NC(=O)CCCN2C(=O)c3ccccc3C2=O)oc(-c2ccccc2)c1-c1ccccc1	inactive
CCOc1cc(CNc2cccc3[nH]c(C)nc23)ccc1OC	inactive
O=C(O)CC(c1cccc2ccccc12)N1Cc2ccccc2C1=O (stereo not drawn)	inactive
COC(=O)C1=C(C)NC(C)=C(C(=O)OC)C1c1ccc(-c2cccc(Cl)c2Cl)o1	inactive
Cc1ccccc1-n1c(=O)n(CCc2ccccc2)c(=O)c2[nH]cnc21	inactive
CSc1nc(-c2ccc(Cl)cc2)nn1C(=O)c1ccccc1	inactive
O=C(COC(=O)/C=C/c1ccc([N+](=O)[O-])cc1)NCc1cccs1	inactive
OC(CN1CCCCC1)Cn1c2ccccc2c2cc(Br)ccc21 (stereo not drawn)	inactive
O=C(CCN=C1NS(=O)(=O)c2ccccc21)OCc1ccccc1	inactive
Cc1nonc1C1CCCN1C(=O)c1cc(COc2ccc(F)cc2Cl)on1 (stereo not drawn)	inactive
CCCN(CC(=O)Nc1ccc(F)c(F)c1F)C(=O)C1CC(=O)N(Cc2ccccc2)C1 (stereo not drawn)	inactive

SMILES	Potency
CC(NC(=O)c1ccco1)c1nc(-c2ccc(C(C)(C)C)cc2)no1 (stereo not drawn)	inactive
C=CCC[C@H](Cc1ccc(F)cc1)C(=O)OC[C@@H](Cc1c[nH]c2ccccc12)NC(=O)[C@H](CC=C)CC(=O)N(CCO)Cc1ccccc1	inactive
O=C1[C@H]2[C@@H](c3ccc(F)cc3)N3C(=O)N(c4cccc(F)c4)C(=O)[C@@]3(Cc3ccccc3)[C@H]2C(=O)N1C1CCCCC1	inactive
COC(=O)C(C)Sc1ccc2nnc(CCNS(=O)(=O)c3ccc(C)cc3)n2n1 (stereo not drawn)	inactive
Cc1occc1C(=O)NCCc1ccc(Cl)cc1	inactive
Cc1cc(S(=O)(=O)N2CCOCC2)ccc1OCC(=O)Nc1ccc(F)c(Cl)c1	inactive
COc1ccc(-c2cc(N)n(S(=O)(=O)Cc3ccccc3)n2)c(OC)c1	inactive
COc1ccc(NC2CCCN(C(=O)C3(C)CCCCC3)C2)cc1OC (stereo not drawn)	inactive
COC(=O)c1c(C(=O)OC)c(-c2ccc(OC)cc2)n2c1CS(=O)C2 (stereo not drawn)	inactive
COCCNC(=O)Cn1c(=O)n(CCCC(=O)NCc2ccc3c(c2)OCO3)c(=O)c2sccc21	inactive
CC(C)(CNC(=O)CC1C(=O)NCCN1Cc1cccc(F)c1)N1CCOCC1 (stereo not drawn)	inactive
Cc1ccc2nc3c(c(N)c2c1)CCN3C	inactive
CCCC(=O)Nn1cnc2c(c1=O)C1(CCCCC1)Cc1ccccc1-2	inactive
Cc1cc(F)ccc1NC(=O)c1ccc(NS(=O)(=O)c2cc(C(C)(C)C)ccc2C)cc1	inactive
CC1(C)CC(=O)/C(=C\c2cccc([N+](=O)[O-])c2)C(C)(C)N1	inactive
O=C(COc1ccccc1)Nc1ccc2c(c1)Cc1cc(NC(=O)COc3ccccc3)ccc1-2	inactive
COC(=O)c1ccccc1NC(=O)c1cc(C2CC2)on1	inactive
O=C1CC(Cc2ccccc2)C(=O)N1c1ccc(Cl)cn1 (stereo not drawn)	inactive
CC(=O)Nc1sc2c(c1-c1nc3ccccc3s1)CCN(C(C)C)C2	3.55 µM (active)
COc1ccc(S(=O)(=O)NCC2CC3C=CC2C3)cc1OC (stereo not drawn)	inactive
CCCCn1c(N)c(N(CC(C)C)C(=O)c2ccc(S(=O)(=O)N3CCC(C)CC3)cc2)c(=O)[nH]c1=O	inactive
COc1ccc(CNC(=O)CN2C(=O)NC3(CCCCCC3)C2=O)cc1OC	inactive
COc1cc(OC)cc(C(=O)NCC(=O)OCc2csc(-c3ccccc3)n2)c1	inactive
CCCn1c(=O)c(C(=O)NNS(=O)(=O)c2ccc(C)cc2)c(O)c2ccccc21	inactive
CCOC(=O)C1CN(S(=O)(=O)c2cc(OC)ccc2OC)C1	inactive
CCC(c1nnnn1Cc1ccc(F)cc1)N1CCN(C)CC1 (stereo not drawn)	inactive

SMILES	Potency
CC1CCN(S(=O)(=O)c2ccc(Cl)s2)CC1	inactive
Cc1cc(=O)oc2cc(OCC(=O)OCC(=O)Nc3ccc(C(C)C)cc3)ccc12	inactive
CCNc1nc(OCC)nc(N2CCC(Cc3ccccc3)CC2)n1	inactive
Cc1cc(C)cc(NC(=O)CCOc2ccccc2)c1	inactive
CCc1cc(C(=O)OC)c(NC(=O)CN2CCN(C(=O)C3CCCO3)CC2)s1 (stereo not drawn)	inactive
CCOC(=O)CSc1nc2ccc(NC(=O)c3ccc(F)cc3)cc2s1	inactive
COc1ccc(CCNC(=O)Cn2cc(C(F)(F)F)cc(Cl)c2=O)cc1	inactive
O=C(NC(c1ccccc1)C(Cl)Cl)c1ccccc1 (stereo not drawn)	inactive
O=C1c2ccc3c4c(ccc(c24)C(=O)N1CCCCO)C(=O)N(CCCCO)C3=O	20 µM (active)
CNC(=S)N/N=C/c1c(C)nn(-c2ccccc2)c1Cl	inactive
CS(=O)(=O)NN1C(=O)c2ccccc2NC1c1cccc(O)c1 (stereo not drawn)	inactive
Nc1cccc(N2C(=O)c3cccc4c(N)ccc(c34)C2=O)c1	39.8 µM (active)
CC(=O)Nc1cccc(NC(=O)c2ccccc2OCc2c(C)noc2C)c1	inactive
CN(C)CCCNc1c2ccccc2nc2ccccc12	inactive
CN(C)c1ccc2c(c1)C(=NO)c1ccccc1-2	70.8 µM (active)
O=C(CCc1c[nH]c2ccccc12)NCc1ccco1	inactive
Cc1ccc(NC(=O)CSc2nc3ccccc3c3nc(CCn4c(C)nc5ccccc54)nn23)cc1F	inactive
Cc1ccnn1-c1ccc(C(=O)OCC(=O)Nc2ccc(F)cc2)cc1	inactive
O=C(OCC(=O)c1c[nH]c2ccccc12)c1ccc([N+](=O)[O-])s1	35.5 µM (active)
Cc1ccc(-c2noc(C3CCCN(C(=O)c4cccc([N+](=O)[O-])c4)C3)n2)o1 (stereo not drawn)	inactive
CN(C)c1nc2n(c(=S)n1)CCS2	inactive
c1ccc(Oc2ncnc3ccccc23)cc1	inactive
CCn1c(CSc2ncn[nH]2)nc2cc(C(=O)O)ccc21	inactive
C[C@H](NC(=O)[C@@H]1Cc2ccccc2CN1C(=O)OC(C)(C)C)C(=O)NC1CCCCC1	inactive
O=C(Nc1ccccc1)Nc1ncc([N+](=O)[O-])s1	39.8 µM (active)
Cc1cc(C)nc(N2CCCC(C(=O)Nc3ccc(F)cc3)C2)n1 (stereo not drawn)	inactive

SMILES	Potency
O=C1c2ccccc2C(=O)c2c1ncn2-c1ccccc1	15.8 µM (active)
Cc1ccc2c(c1)N(CC(=O)NC1CCCc3ccccc31)C(=O)CO2 (stereo not drawn)	inactive
Cc1[nH]c2ccc(C(=O)OCC(=O)Nc3cccc(S(N)(=O)=O)c3)cc2c1C	inactive
Cc1ccc(COC(=O)CCN=C2NS(=O)(=O)c3ccccc32)cc1	inactive
Cn1nc(C(F)(F)F)c(C#N)c1N1CCN(c2ccccn2)CC1	inactive
Cc1cc(C)nc(N2C(=O)CC(Cc3ccc(Cl)cc3)C2=O)n1 (stereo not drawn)	inactive
CC1(C)C2CCC1(C)C(NCC(O)COc1ccc(C#N)cc1)C2 (stereo not drawn)	inactive
CCn1nc(C)c(CNC(=O)c2cc(COc3ccccc3SC)on2)c1C	inactive
CC1(c2ccccc2Cl)NC(=O)N(CC(=O)Nc2ccccc2OC(F)F)C1=O (stereo not drawn)	inactive
CCN(CC(=O)N1CCCCCC1)S(=O)(=O)c1ccc(Cl)cc1	inactive
CCN(CC(=O)Nc1ccccc1C(F)(F)F)C(=O)c1ccc(N2C(=O)CCC2=O)cc1	inactive
COc1ccc(C(=O)c2cccc(C(=O)c3ccc(OC)c(C)c3)c2)cc1C	inactive
COc1ccc(C(c2c(C)n(C)n(-c3ccccc3)c2=O)c2c(C)n(C)n(-c3ccccc3)c2=O)c(OC)c1OC	inactive
Cc1c(NC(=O)c2cc(-n3cnnc3)ccc2Cl)cccc1-c1nc2ccccc2s1	inactive
O=C(NCCCc1ccccc1)C(=O)NCC1OCCN1S(=O)(=O)c1cc(F)ccc1F (stereo not drawn)	inactive
CCCCn1c(N)c(N(CCOC)C(=O)c2ccc(S(=O)(=O)N3CCCCC3)cc2)c(=O)[nH]c1=O	inactive
Cc1ccc(S(=O)(=O)NC2CCCC(C(=O)O)C2)cc1 (stereo not drawn)	inactive
O=S(=O)(NCCNS(=O)(=O)c1ccc(F)cc1)c1ccc(F)cc1	inactive
O=c1[nH]c2cc(F)ccc2c2ccc(F)cc12	inactive
CCOc1ccc(NS(=O)(=O)c2ccc(NC(C)=O)c(OC)c2)cc1	inactive
COc1cc(NC(=O)COC(=O)CNC(=O)C2CCCCC2)cc(OC)c1	inactive
Cc1nn(-c2ccc(Cl)cc2)c2[nH]c(CCl)cc(=O)c12	inactive
Cc1cc(OCc2cc3c(cc2Cl)OCO3)c2c(C)cc(=O)oc2c1	inactive
CC(Oc1ccc(C(=O)c2ccc(F)cc2)cc1)C(=O)N1CCOCC1 (stereo not drawn)	inactive
Cc1nc(Nc2cccc(F)c2)c2oc3ccccc3c2n1	inactive
